From PubChem BioAssay (EPA / NIEHS)
Activity calls are given as the source filed them. How the source made its calls: active means hit-call score of the fitted dose curve at least 0.9, where 1 is the maximum; inactive means score below 0.9.

Legend:
[1] = read-out: Tissue Factor, F3 (gene 2152); assay: BSK_CASM3C_TissueFactor: BioMAP Diversity Plus: CASM3C Assay for Tissue Factor Biomarker Activity (AID 2283052); details: primary human coronary artery smooth muscle cells; actives raise or lower the signal;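 further: cell surface tissue factor protein level read by ELISA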
[2] = read-out: Interferon-gamma inducible Protein 10 (IP10), CXCL10 (gene 3627); assay: BSK_hDFCGF_IP10: BioMAP Diversity Plus: hDFCGF Assay for Interferon-gamma inducible Protein 10 (IP10) Biomarker Activity (AID 2283053); details: primary human foreskin fibroblasts; actives raise or lower the signal
Summary of the method: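 ELISA quantification of IP-10 after a 24 h chemical exposure of human dermal foreskin fibroblast primary cultures. Both increases and decreases versus DMSO fitted.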

[3] = read-out: Urokinase-type plasminogen activator receptor (uPAR), PLAUR (gene 5329); assay: BSK_CASM3C_uPAR: BioMAP Diversity Plus: CASM3C Assay for Urokinase-type plasminogen activator receptor (uPAR) Biomarker Activity (AID 2283054); details: primary human coronary artery smooth muscle cells; actives raise or lower the signal;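 further: cell-surface uPAR protein level quantified by ELISA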
[4] = read-out: Vascular cell adhesion molecule 1 (VCAM1), VCAM1 (gene 7412); assay: BSK_CASM3C_VCAM1: BioMAP Diversity Plus: CASM3C Assay for Vascular cell adhesion molecule 1 (VCAM1) Biomarker Activity (AID 2283055); details: primary human coronary artery smooth muscle cells; actives raise or lower the signal;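 further: VCAM-1 protein level quantified by ELISA on the cells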
[5] = read-out: Collagen III, COL3A1 (gene 1281); assay: BSK_hDFCGF_CollagenIII: BioMAP Diversity Plus: hDFCGF Assay for Collagen III Biomarker Activity (AID 2283056); details: primary human foreskin fibroblasts; actives raise or lower the signal
Summary of the method: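 Human foreskin fibroblast primary cultures sampled 24 h after dosing; Collagen III quantified by ELISA. Signal fitted bidirectionally against DMSO baseline.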

[6] = read-out: Epidermal growth factor receptor (EGFR), EGFR (gene 1956); assay: BSK_hDFCGF_EGFR: BioMAP Diversity Plus: hDFCGF Assay for Epidermal growth factor receptor (EGFR) Biomarker Activity (AID 2283057); details: primary human foreskin fibroblasts; actives raise or lower the signal
Summary of the method: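 EGFR levels by ELISA in human dermal fibroblast cultures, 24 h post-treatment, fitted bidirectionally versus DMSO. Parallel wells stained with sulforhodamine B to detect overt cytotoxicity.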

[7] = read-out: Interleukin-8 (IL8), CXCL8 (gene 3576); assay: BSK_hDFCGF_IL8: BioMAP Diversity Plus: hDFCGF Assay for Interleukin-8 (IL8) Biomarker Activity (AID 2283058); details: primary human foreskin fibroblasts; actives raise or lower the signal
Summary of the method: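 Primary human foreskin fibroblasts (hDFCGF system) dosed with chemical; IL-8 measured by ELISA 24 hours later. Bidirectional curve fitting relative to DMSO baseline; cytotoxicity tracked in parallel cultures by SRB total protein staining.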

[8] = read-out: Macrophage colony-stimulating factor (MCSF), CSF1 (gene 1435); assay: BSK_hDFCGF_MCSF: BioMAP Diversity Plus: hDFCGF Assay for Macrophage colony-stimulating factor (MCSF) Biomarker Activity (AID 2283060); details: primary human foreskin fibroblasts; actives raise or lower the signal
Summary of the method: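 Human foreskin fibroblast primary cultures; M-CSF measured by ELISA 24 hours after chemical dosing. Bidirectional fitting relative to DMSO, with overt cytotoxicity tracked by parallel SRB total-protein staining (0.1% SRB, 10% TCA fixation, 560 nm).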

[9] = BSK_hDFCGF_SRB: Viability Assessment in the BioMAP Diversity Plus: hDFCGF Assay (AID 2283061); details: primary human foreskin fibroblasts;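 further: cells exposed to compound for 24 h before the read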
Summary of the method: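 Human foreskin fibroblasts in 96-well plates were treated 24 h. Total protein was measured by 0.1% SRB staining after 10% TCA fixation, read at 560 nm. Data were fitted bidirectionally against DMSO.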

[10] = read-out: TIMP metallopeptidase inhibitor 1 (TIMP1), TIMP1 (gene 7076); assay: BSK_hDFCGF_TIMP1: BioMAP Diversity Plus: hDFCGF Assay for TIMP metallopeptidase inhibitor 1 (TIMP1) Biomarker Activity (AID 2283062); details: primary human foreskin fibroblasts; actives raise or lower the signal
Summary of the method: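 Human foreskin fibroblast primary cultures dosed for 24 h; secreted/surface TIMP-1 quantified by ELISA. Bidirectional curve fitting against DMSO baseline; cytotoxicity tracked in parallel cultures by SRB total-protein staining.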

[11] = read-out: Monokine induced gamma interferon (MIG), CXCL9 (gene 4283); assay: BSK_hDFCGF_MIG: BioMAP Diversity Plus: hDFCGF Assay for Monokine induced gamma interferon (MIG) Biomarker Activity (AID 2283063); details: primary human foreskin fibroblasts; actives raise or lower the signal
Summary of the method: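 MIG/CXCL9 measured by ELISA 24 h after dosing primary human skin fibroblasts. Activity fitted in both directions against DMSO controls. Cytotoxicity was checked in parallel cultures by SRB staining read at 560 nm.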

[12] = read-out: Matrix Metallopeptidase 1 (MMP1), MMP1 (gene 4312); assay: BSK_hDFCGF_MMP1: BioMAP Diversity Plus: hDFCGF Assay for Matrix Metallopeptidase 1 (MMP1) Biomarker Activity (AID 2283064); details: primary human foreskin fibroblasts; actives raise or lower the signal
Summary of the method: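 Human foreskin fibroblasts exposed to chemical for 24 h; MMP1 detected by ELISA, with DMSO as baseline for bidirectional fitting.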

[13] = read-out: Plasminogen activator inhibitor-1 (PAI1), SERPINE1 (gene 5054); assay: BSK_hDFCGF_PAI1: BioMAP Diversity Plus: hDFCGF Assay for Plasminogen activator inhibitor-1 (PAI1) Biomarker Activity (AID 2283066); details: primary human foreskin fibroblasts; actives raise or lower the signal
Summary of the method: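 PAI-1 levels in human dermal foreskin fibroblasts were quantified by ELISA 24 h after dosing, with gain or loss analysed against DMSO. Overt cytotoxicity was checked by sulforhodamine B total-protein staining in parallel cultures.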

[14] = read-out: Interferon-gamma inducible Protein 10 (IP10), CXCL10 (gene 3627); assay: BSK_KF3CT_IP10: BioMAP Diversity Plus: KF3CT Assay for Interferon-gamma inducible Protein 10 (IP10) Biomarker Activity (AID 2283068); details: primary human keratinocytes with fibroblasts; actives raise or lower the signal
Summary of the method: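 KF3CT co-culture (keratinocytes + foreskin fibroblasts), 24 h compound, IP-10 by ELISA; bidirectional fit vs DMSO baseline.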

[15] = BSK_KF3CT_SRB: Viability Assessment in the BioMAP Diversity Plus: KF3CT Assay (AID 2283069); details: primary human keratinocytes with fibroblasts;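 further: read 24 h after compound addition; fitted for both signal gain and loss against DMSO baseline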
Summary of the method: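 Overt cytotoxicity is assessed as total protein by sulforhodamine B staining in parallel human skin co-cultures at 24 h after dosing. DMSO serves as negative control and baseline.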

[16] = read-out: Interleukin-1 alpha (IL1a), IL1A (gene 3552); assay: BSK_KF3CT_IL1a: BioMAP Diversity Plus: KF3CT Assay for Interleukin-1 alpha (IL1a) Biomarker Activity (AID 2283070); details: primary human keratinocytes with fibroblasts; actives raise or lower the signal
Summary of the method: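 Readout is IL-1a level by ELISA, compared bidirectionally with DMSO as baseline. Cells: human keratinocytes co-cultured with foreskin fibroblasts, harvested 24 h post-dose.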

[17] = read-out: Vascular cell adhesion molecule 1 (VCAM1), VCAM1 (gene 7412); assay: BSK_hDFCGF_VCAM1: BioMAP Diversity Plus: hDFCGF Assay for Vascular cell adhesion molecule 1 (VCAM1) Biomarker Activity (AID 2283065); details: primary human foreskin fibroblasts; actives raise or lower the signal;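 on AC50: VCAM-1 protein level quantified by ELISA after 24 h chemical exposure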
Summary of the method: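 Human foreskin fibroblast primary cells dosed with chemical, VCAM-1 measured by ELISA at 24 h. Bidirectional curve fitting relative to DMSO as negative control/baseline.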

[18] = read-out: TIMP metallopeptidase inhibitor 2 (TIMP2), TIMP2 (gene 7077); assay: BSK_KF3CT_TIMP2: BioMAP Diversity Plus: KF3CT Assay for TIMP metallopeptidase inhibitor 2 (TIMP2) Biomarker Activity (AID 2283071); details: primary human keratinocytes with fibroblasts; actives raise or lower the signal
Summary of the method: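 TIMP-2 measured by ELISA at 24 h in human keratinocyte/fibroblast primary co-cultures exposed to chemicals. Both increases and decreases were fitted against DMSO. Parallel cultures were stained with SRB for total protein as an overt-cytotoxicity check.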

[19] = read-out: Intercellular Adhesion Molecule 1 (ICAM1), ICAM1 (gene 3383); assay: BSK_KF3CT_ICAM1: BioMAP Diversity Plus: KF3CT Assay for Intercellular Adhesion Molecule 1 (ICAM1) Biomarker Activity (AID 2283067); details: primary human keratinocytes with fibroblasts; actives raise or lower the signal
Summary of the method: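 Human keratinocyte–foreskin fibroblast co-culture was treated for 24 h. Cell-surface ICAM-1 was quantified by ELISA, fitted bidirectionally relative to DMSO. Cytotoxicity was checked in parallel cultures by SRB total-protein staining.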

Measured: AC50

Cc1cccc(OP(=O)(Oc2cccc(C)c2)Oc2cccc(C)c2)c1
active: [8] 4.78 µM | [13] 0.0473 µM
not listed: [17] | [18] | [19]
inactive: all other assays above

Nc1c(Oc2ccccc2)cc(O)c2c1C(=O)c1ccccc1C2=O
active: [2] 17 µM | [8] 10 µM | [11] 15.6 µM | [17] 15.8 µM | [18] 0.549 µM
not listed: [19]
inactive: all other assays above

Oc1c(Br)cc(Br)cc1Br
active: [5] 12.1 µM | [13] 20 µM | [14] 31.6 µM
not listed: [15] | [17]
inactive: all other assays above

CCCCN(CCCC)C(=S)[S-].CCCCN(CCCC)C(=S)[S-].[Ni+2]
not listed: [17] | [19]
inactive: all other assays above

OC(Cc1ccccc1Cl)(Cn1[nH]cnc1=S)C1(Cl)CC1 (stereo not given)
active: [1] 15.3 µM | [2] 29.5 µM | [3] 32.5 µM | [4] 36.3 µM | [5] 9.86 µM | [8] 15 µM | [11] 33.3 µM
not listed: [17] | [18]
inactive: all other assays above

OC(Cc1ccccc1Cl)(Cn1cncn1)C1(Cl)CC1 (stereo not given)
not listed: [17]
inactive: all other assays above

Cc1c([N+](=O)[O-])c(C)c([N+](=O)[O-])c(C(C)(C)C)c1[N+](=O)[O-]
active: [13] 29.5 µM | [14] 32.4 µM
not listed: [15] | [19]
inactive: all other assays above

CC(C)(C)c1ccccc1O
not listed: [15] | [17] | [18] | [19]
inactive: all other assays above

O=C(O)COc1cc(Cl)c(Cl)cc1Cl
active: [1] 5.98 µM
not listed: [15] | [17] | [18] | [19]
inactive: all other assays above

CC(C)(COCC1CO1)COCC1CO1 (stereo not given)
not listed: [15] | [17] | [18]
inactive: all other assays above

CCOP(=O)(OCC)OC(=CCl)c1ccc(Cl)cc1Cl
inactive: [6] | [7]
active: [1] 24.9 µM | [2] 36.4 µM | [3] 30.2 µM | [4] 33.8 µM | [5] 25.6 µM | [8] 31 µM | [9] 30.8 µM | [10] 30.1 µM | [11] 30.7 µM | [12] 31.5 µM | [17] 36.8 µM | [13] 24.7 µM | [14] 32.8 µM | [18] 25.7 µM

CC(C)N(C(=O)CCl)c1ccccc1
active: [1] 20 µM | [2] 3.13 µM | [3] 11 µM | [4] 4.39 µM | [5] 1.69 µM | [7] 13.3 µM | [8] 6.59 µM | [9] 3.03 µM | [10] 2.98 µM | [11] 3.85 µM | [12] 11.4 µM | [17] 1.43 µM | [13] 4.77 µM | [14] 20 µM
inactive: [6] | [16]

CC(C)=CC1C(C(=O)OCc2cccc(Oc3ccccc3)c2)C1(C)C (stereo not given)
active: [1] 9.79 µM | [5] 7.5 µM | [8] 7.43 µM | [9] 12.4 µM | [10] 12.5 µM | [13] 12.5 µM
not listed: [15] | [17] | [18]
inactive: all other assays above

CC(C=O)Cc1ccc2c(c1)OCO2 (stereo not given)
not listed: [17] | [18] | [19]
inactive: all other assays above
